Measurements reported in PubChem BioAssay AID1159580 (chemical genetic matrix, 2015).
Hit rate of the full screen: of about 5,500 compounds, about 2,000 (36%) were called active. Another 18% or so got no clear call; they are omitted. No stated cut-off is given here; in the data, active means normalized growth mostly below about 0.91 (no sharp cut-off); inconclusive means no clear call, values can overlap the other calls; inactive means mostly above about 0.92. Some of the results follow.

Test: chemical genetic growth profiling, strain panel (AID 1159580);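 further: tested at 20 µM; growth read once vehicle control cultures reached saturation at 30 °C; 1 = growth at the plate median or of vehicle wells; lower values mean less growth of the strain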
Conditions: S. cerevisiae deletion strains, growth OD

Measured: normalized growth

CC(=O)Oc1ccccc1C(=O)O
inactive: locus YAL021C, strain ccr4, active compounds read low 0.993 | locus YAL026C, strain drs2, active compounds read low 1 | locus YAL030W, strain snc1, active compounds read low 1 | locus YAL040C, strain CLN3, active compounds read low 0.996 | locus YBL061C, strain skt5, active compounds read low 0.989 | locus YBR009C, strain hhf1, active compounds read low 1.03 | locus YBR023C, strain chs3, active compounds read low 1 | locus YBR171W, strain sec66, active compounds read low 0.985 | locus YBR231C, strain swc5, active compounds read low 1.01 | locus YBR279W, strain paf1, active compounds read low 0.992 | locus YCL011C, strain gbp2, active compounds read low 1 | locus YCL016C, strain dcc1, active compounds read low 0.983 | locus YCL061C, strain MRC1 (second series), active compounds read low 1 | locus YCL069W, strain vba3, active compounds read low 1 | locus YCR088W, strain abp1, active compounds read low 0.989 | locus YDL005C, strain med2, active compounds read low 0.985 | locus YDL040C, strain nat1, active compounds read low 0.996 | locus YDR001C, strain nth1, active compounds read low 0.995 | locus YDR069C, strain doa4, active compounds read low 1.01 | locus YDR137W, strain rgp1, active compounds read low 1 | locus YDR150W, strain NUM1, active compounds read low 0.992 | locus YDR159W, strain sac3, active compounds read low 0.938 | locus YDR195W, strain ref2 1 | locus YDR297W, strain sur2, active compounds read low 1.01 | locus YDR334W, strain swr1, active compounds read low 0.991 | locus YDR335W, strain msn5, active compounds read low 1.03 | locus YDR392W, strain spt3, active compounds read low 0.906 | locus YEL003W, strain gim4, active compounds read low 1.01 | locus YEL037C, strain rad23, active compounds read low 0.998 | locus YEL061C, strain CIN8 (second series), active compounds read low 0.996 | locus YER002W, strain NOP16, active compounds read low 0.988 | locus YER015W, strain faa2, active compounds read low 1.01 | locus YER016W, strain bim1, active compounds read low 0.977 | locus YER111C, strain swi4, active compounds read low 0.985 | locus YER155C, strain BEM2 (second series), active compounds read low 0.996 | locus YFR010W, strain ubp6, active compounds read low 1.09 | locus YGL167C, strain pmr1, active compounds read low 1 | locus YGL173C, strain kem1, active compounds read low 1 | locus YGL227W, strain vid30, active compounds read low 0.989 | locus YGL240W, strain doc1, active compounds read low 1 | locus YGL253W, strain hxk2, active compounds read low 1.03 | locus YHR013C, strain ard1, active compounds read low 0.969 | locus YHR027C, strain rpn1, active compounds read low 1.02 | locus YHR030C, strain SLT2, active compounds read low 1.03 | locus YHR079C, strain IRE1, active compounds read low 1.04 | locus YHR142W, strain chs7, active compounds read low 1.01 | locus YJL092W, strain hpr5, active compounds read low 1 | locus YJL095W, strain BCK1 (second series), active compounds read low 0.989 | locus YJL095W, strain BCK1, active compounds read low 1.05 | locus YJL115W, strain asf1, active compounds read low 0.988 | locus YJL129C, strain trk1, active compounds read low 0.995 | locus YJL154C, strain vps35, active compounds read low 0.989 | locus YJL164C, strain tpk1, active compounds read low 0.999 | locus YJL166W, strain qcr8, active compounds read low 1.01 | locus YJL187C, strain SWE1, active compounds read low 0.987 | locus YJR066W, strain TOR1, active compounds read low 0.978 | locus YKL160W, strain elf1, active compounds read low 0.971 | locus YKR026C, strain gcn3, active compounds read low 0.994 | locus YKR091W, strain srl3, active compounds read low 1 | locus YLL001W, strain dnm1, active compounds read low 0.974 | locus YLL026W, active compounds read low 0.992 | locus YLL041C, strain sdh2, active compounds read low 0.983 | locus YLR027C, strain aat2, active compounds read low 1.01 | locus YLR113W, strain HOG1, active compounds read low 1.01 | locus YLR221C, strain rsa3, active compounds read low 0.996 | locus YLR258W, strain gsy2, active compounds read low 0.997 | locus YLR262C, strain YPT6 (second series), active compounds read low 0.984 | locus YLR320W, strain mms22, active compounds read low 0.975 | locus YLR342W, strain FKS1, active compounds read low 0.997 | locus YLR357W, strain rsc2, active compounds read low 0.964 | locus YLR370C, strain arc18, active compounds read low 1 | locus YLR384C, strain iki3, active compounds read low 0.971 | locus YML120C, strain ndi1, active compounds read low 1.02 | locus YMR058W, strain fet3, active compounds read low 1 | locus YMR125W, strain sto1, active compounds read low 0.997 | locus YMR129W, active compounds read low 0.985 | locus YMR205C, strain PFK2, active compounds read low 1.02 | locus YMR231W, strain pep5, active compounds read low 0.994 | locus YNL071W, strain lat1, active compounds read low 0.998 | locus YNL153C, strain GIM3, active compounds read low 0.994 | locus YNL175C, strain NOP13, active compounds read low 0.989 | locus YNL183C, strain NPR1, active compounds read low 0.997 | locus YNL197C, strain WHI3, active compounds read low 0.995 | locus YNL209W, strain ssb2, active compounds read low 1.02 | locus YNL224C, strain SQS1, active compounds read low 0.988 | locus YNL248C, strain rpa49, active compounds read low 0.956 | locus YNL322C, strain KRE1 (second series), active compounds read low 0.966 | locus YNR049C, strain mso1, active compounds read low 1 | locus YOR001W, strain rrp6, active compounds read low 1.02 | locus YOR070C, strain gyp1, active compounds read low 0.998 | locus YOR080W, strain dia2, active compounds read low 1 | locus YOR083W, strain WHI5 (second series), active compounds read low 1.01 | locus YOR083W, strain WHI5, active compounds read low 0.929 | locus YOR106W, strain vam3, active compounds read low 0.994 | locus YOR231W, strain MKK1, active compounds read low 1.06 | locus YOR265W, strain rbl2, active compounds read low 1.02 | locus YOR270C, strain vph1, active compounds read low 1.04 | locus YOR290C, strain snf2, active compounds read low 0.989 | locus YPL051W, strain arl3, active compounds read low 1 | locus YPL055C, strain LGE1, active compounds read low 0.969 | locus YPL078C, strain atp4, active compounds read low 0.984 | locus YPL106C, strain sse1, active compounds read low 0.976 | locus YPL240C, strain hsp82, active compounds read low 1 | locus YPL241C, strain CIN2, active compounds read low 0.999 | locus YPL256C, strain CLN2, active compounds read low 1.03
